12-LOX inh = Primary qHTS assay for inhibitors of human arachidonate 12S-lipoxygenase (ALOX12): Round 2; 1.1% of 580,000 active; purified 12hLO, xylenol orange hydroperoxide absorbance; Potency, µM (titrated, usually from 108 µM), actives largely listed as inhibitors; Polyunsaturated fatty acid lipoxygenase ALOX12 (Homo sapiens), P18054; AID 1671190, 2021
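Hydroperoxide product was detected by ferrous iron/xylenol orange as the 573 to 405 nm absorbance ratio. Arachidonic acid at 40 uM (final) was turned over for 30 min at room temperature by 150 nM human 12hLO, pH 7.0 Hepes buffer, after 15 min compound preincubation.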
G9a inh = qHTS Assay for Inhibitors of Histone Lysine Methyltransferase G9a; Histone-lysine N-methyltransferase EHMT2 (Homo sapiens), Q96KQ7; G9a H3K9 monomethylation, AlphaScreen, 2 h; Potency, µM (titrated, usually from 102 µM), actives largely listed as inhibitors; 8.8% of 350,000 active; AID 504332, 2011; further: nearly all actives have a fitted effect of over 75% in size
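G9a (20 nM) was preincubated 15 min with compound, then reacted 2 h at room temperature with 500 nM biotin-H3K9 peptide and 20 µM SAM. Monomethyl-H3K9 detected by AlphaScreen using anti-H3K9me1 antibody.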
HP1b chromo inh = HTS for Inhibitors of HP1-beta Chromodomain Interactions with Methylated Histone Tails; Chromobox protein homolog 1 (Homo sapiens), P83916; AlphaScreen HP1-beta / biotin-H3K9me3 peptide binding; Potency, µM (highest dose often 114 µM), most hits filed as inhibitors; 0.56% of 390,000 active; AID 540317, 2011; further: nearly all actives have a fitted effect of over 70% in size
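Compound inhibition of the preformed complex between 50 nM HP1-beta and 50 nM biotinylated H3K9me3 peptide was read by AlphaScreen. Buffer was PBS pH 7.4 with 0.01% Tween-20. Incubations ran 30 min at room temperature, with 10 ug/mL donor/acceptor beads.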
JMJD2A Tudor inh = qHTS Assay for Inhibitors of JMJD2A-Tudor Domain. Lysine-specific demethylase 4A (Homo sapiens), O75164. AlphaScreen JMJD2A-Tudor / H3K4me3 peptide binding. Potency, µM (highest dose often 114 µM), actives largely listed as inhibitors. 4.4% of 390,000 active. AID 504339, 2011; further: nearly all actives have a fitted effect of over 50% in size
BAZ2B block = qHTS Assay for Inhibitors of BAZ2B | 4.4% of 360,000 active | AlphaScreen BAZ2B-H3K14Ac peptide displacement | Potency, µM (doses to about 114 µM), actives largely listed as inhibitors; further: nearly all actives have a fitted effect of over 60% in size
Target sequence (Q9UIF8 whole entry, looked up): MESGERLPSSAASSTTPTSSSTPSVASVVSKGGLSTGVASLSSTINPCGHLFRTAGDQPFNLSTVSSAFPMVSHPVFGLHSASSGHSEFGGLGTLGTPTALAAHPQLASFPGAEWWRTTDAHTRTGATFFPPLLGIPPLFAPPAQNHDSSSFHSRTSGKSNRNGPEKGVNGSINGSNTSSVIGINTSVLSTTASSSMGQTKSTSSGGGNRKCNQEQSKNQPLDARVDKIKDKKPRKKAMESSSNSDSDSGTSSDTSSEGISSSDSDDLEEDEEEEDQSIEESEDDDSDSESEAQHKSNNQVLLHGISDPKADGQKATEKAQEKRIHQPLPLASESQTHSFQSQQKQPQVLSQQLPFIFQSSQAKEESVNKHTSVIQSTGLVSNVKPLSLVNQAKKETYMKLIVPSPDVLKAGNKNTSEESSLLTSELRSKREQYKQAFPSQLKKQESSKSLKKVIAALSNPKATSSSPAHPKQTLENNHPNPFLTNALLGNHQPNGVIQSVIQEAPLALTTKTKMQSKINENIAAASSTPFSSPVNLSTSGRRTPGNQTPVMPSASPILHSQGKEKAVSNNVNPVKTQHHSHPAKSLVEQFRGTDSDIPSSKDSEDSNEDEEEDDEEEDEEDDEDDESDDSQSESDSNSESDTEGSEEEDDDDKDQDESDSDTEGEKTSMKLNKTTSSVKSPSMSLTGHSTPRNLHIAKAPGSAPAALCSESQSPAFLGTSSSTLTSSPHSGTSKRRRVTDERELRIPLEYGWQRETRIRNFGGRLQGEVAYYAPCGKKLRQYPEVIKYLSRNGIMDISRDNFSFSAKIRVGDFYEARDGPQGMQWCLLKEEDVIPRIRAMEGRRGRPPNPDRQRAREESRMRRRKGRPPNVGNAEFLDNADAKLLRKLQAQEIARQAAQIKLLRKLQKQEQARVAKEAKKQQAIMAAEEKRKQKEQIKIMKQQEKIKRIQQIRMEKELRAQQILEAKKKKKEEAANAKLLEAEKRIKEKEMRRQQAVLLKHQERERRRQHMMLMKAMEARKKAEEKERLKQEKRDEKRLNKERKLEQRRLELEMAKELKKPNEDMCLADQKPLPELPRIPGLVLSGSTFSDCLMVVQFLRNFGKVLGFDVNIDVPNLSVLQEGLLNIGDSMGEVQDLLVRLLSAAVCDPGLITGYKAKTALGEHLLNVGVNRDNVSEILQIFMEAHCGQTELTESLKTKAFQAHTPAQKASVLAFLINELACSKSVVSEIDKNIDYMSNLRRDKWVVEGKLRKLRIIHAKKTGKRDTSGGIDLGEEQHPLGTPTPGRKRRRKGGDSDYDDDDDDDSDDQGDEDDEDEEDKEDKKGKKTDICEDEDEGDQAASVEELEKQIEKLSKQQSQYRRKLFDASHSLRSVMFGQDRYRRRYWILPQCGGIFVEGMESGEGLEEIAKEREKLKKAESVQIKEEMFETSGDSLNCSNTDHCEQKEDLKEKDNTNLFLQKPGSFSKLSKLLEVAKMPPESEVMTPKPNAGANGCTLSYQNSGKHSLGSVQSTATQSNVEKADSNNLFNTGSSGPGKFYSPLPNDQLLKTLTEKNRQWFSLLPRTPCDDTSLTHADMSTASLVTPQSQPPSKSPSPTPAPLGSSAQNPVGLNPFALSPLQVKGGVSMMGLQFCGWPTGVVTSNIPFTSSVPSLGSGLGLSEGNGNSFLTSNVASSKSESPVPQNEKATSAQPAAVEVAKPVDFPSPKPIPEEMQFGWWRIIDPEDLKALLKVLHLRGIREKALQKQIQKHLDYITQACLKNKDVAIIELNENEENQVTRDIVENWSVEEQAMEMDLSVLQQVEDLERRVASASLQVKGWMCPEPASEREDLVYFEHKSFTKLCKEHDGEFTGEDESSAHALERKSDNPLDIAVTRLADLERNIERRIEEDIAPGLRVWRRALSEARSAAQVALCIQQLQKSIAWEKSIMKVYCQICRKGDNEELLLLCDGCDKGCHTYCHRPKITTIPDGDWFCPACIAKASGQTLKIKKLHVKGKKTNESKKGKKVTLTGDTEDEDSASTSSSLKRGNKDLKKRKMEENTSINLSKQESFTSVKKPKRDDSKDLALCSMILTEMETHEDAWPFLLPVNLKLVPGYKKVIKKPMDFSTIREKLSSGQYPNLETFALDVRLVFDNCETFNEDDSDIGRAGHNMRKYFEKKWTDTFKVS
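In this displacement format the biotinylated H3(5-23) peptide acetylated at Lys14 serves as ligand at 50 nM, with BAZ2B at 50 nM in PBS pH 7.4 containing 0.01% Tween-20. Donor and acceptor beads are 10 ug/mL final.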
PLK1 PBD block = qHTS for Inhibitors of PLK1-PDB (polo-like kinase 1 - polo-box domain): Primary Screen | Serine/threonine-protein kinase PLK1 (Homo sapiens), P53350 | Potency, µM, actives largely listed as inhibitors | Plk1 PBD binding of FITC phosphopeptide, fluorescence polarization | 2.8% of 360,000 active; further: series mostly up to about 57 µM; nearly all actives have a fitted effect of over 65% in size
Each line names hits and unclear results; the compound was inactive in the other large screens. Compounds with a hit are over-represented: about 9% of the library has one in this group of screens. The call rests on the fitted dose curve; in most records, active means well fitted curve in the direction sought with a large enough effect; inconclusive means small, poorly fitted or top-dose-only effect, or another doubt; inactive means no such curve, though single readings can be large; an effect the other way counts as inactive or inconclusive.

CC1CCN(S(=O)(=O)c2ccc3c(c2)N(CC(=O)NC(C)(C)C)C(=O)CS3)CC1	12-LOX inh inconclusive (no result: PLK1 PBD block)
COc1cc(OC)c(CNC2CCCCCC2)cc1Br	G9a inh 35µM, JMJD2A Tudor inh 10µM, BAZ2B block inconclusive
CN(C(=O)Cc1c[nH]c2ccccc12)C(C(=O)Nc1ccc2c(c1)OCO2)c1ccccc1 (stereo not drawn)	G9a inh inconclusive, HP1b chromo inh inconclusive, JMJD2A Tudor inh inconclusive, BAZ2B block inconclusive
Cn1c(=O)c2c(=O)cc(NNC(=O)CC#N)[nH]c2n(C)c1=O	12-LOX inh inconclusive, G9a inh inconclusive, PLK1 PBD block 30µM
CC1(C(=O)NS(=O)(=O)c2ccc(C#N)cc2)CCN1C(=O)CC1CC1 (stereo not drawn)	none (no result: G9a inh, HP1b chromo inh, JMJD2A Tudor inh, BAZ2B block)
O=C1C=C(N2CCOCC2)C2(CCCCC2)O1	G9a inh 45µM, BAZ2B block inconclusive
O=C(COC(=O)/C=C/c1cccc(Cl)c1)Nc1ccc(N2CCOCC2)cc1	none (no result: G9a inh, BAZ2B block)
Cc1ccc(-n2c(CCC(=O)O)ccc2-c2cccs2)cc1Cl	G9a inh 13µM, JMJD2A Tudor inh inconclusive, BAZ2B block inconclusive (no result: PLK1 PBD block)
CCOC(=O)c1sc2nc3c(SCC(=O)O)cc(C(=O)c4ccccc4O)cn3c(=O)c2c1C	G9a inh 32µM, HP1b chromo inh inconclusive, JMJD2A Tudor inh 10µM, BAZ2B block 16µM
Cc1cccc(/C=C2\CCC(C3CCCC3)C2=O)c1 (stereo not drawn)	none
COCC(=O)N1CC(C(=O)NCCc2ccc(OC)cc2)CC(c2ccc(F)c(C)c2)C1 (stereo not drawn)	none (no result: G9a inh, HP1b chromo inh, JMJD2A Tudor inh, BAZ2B block, PLK1 PBD block)
COc1cccc(NC(=O)CN(C)C(=O)/C=C/c2cn(-c3ccccc3)nc2-c2ccc(C)cc2)c1	G9a inh inconclusive
COc1ccc(S(=O)(=O)N2CCN(Cc3ccc(OC)c(OC)c3)CC2)cc1	PLK1 PBD block inconclusive (no result: G9a inh)
CC(=O)CC1c2cc(F)ccc2C=C(c2ccsc2)N1c1ccc(C#Cc2cncn2C)cc1 (stereo not drawn)	none (no result: G9a inh, HP1b chromo inh, JMJD2A Tudor inh, BAZ2B block)
Cc1cc(C)c(C(=O)COC(=O)Cn2nc(-c3ccccc3)oc2=O)cc1C	none (no result: G9a inh, BAZ2B block)
COc1cc(-c2cc(-c3ccccc3)nc(SCC(=O)O)c2C#N)cc(OC)c1OC	G9a inh 50µM
Cc1coc2c(C)c3oc(=O)c(CCC(=O)NCCC(=O)O)c(C)c3cc12	JMJD2A Tudor inh inconclusive, BAZ2B block 50µM
COc1ccc(C(=O)CCC(=O)NCc2cc(OC)cc(OC)c2)cc1	none
Cc1cc2ccccc2n1CCNC(=O)c1ccc(Br)o1	12-LOX inh inconclusive, G9a inh 35µM, HP1b chromo inh inconclusive, JMJD2A Tudor inh inconclusive, BAZ2B block inconclusive
CC1(C)CC(N2CCC(=O)NC2=S)CC(C)(C)N1	JMJD2A Tudor inh inconclusive (no result: G9a inh, BAZ2B block)
COc1ccccc1NS(=O)(=O)c1cccc(C(=O)N/N=C/c2ccccc2OCC(=O)O)c1	12-LOX inh inconclusive, G9a inh inconclusive
Cc1nnc2sc(-c3ccc(-c4ccc(Cl)c(C(F)(F)F)c4)o3)nn12	12-LOX inh inconclusive, G9a inh 50.1µM, JMJD2A Tudor inh inconclusive, PLK1 PBD block inconclusive
Cn1cc(C(c2ccccc2OCC(=O)O)c2cn(C)c3ccccc23)c2ccccc21	HP1b chromo inh inconclusive, JMJD2A Tudor inh 14µM, BAZ2B block 50µM, PLK1 PBD block 3µM
CC(Sc1cccc[n+]1[O-])C(=O)NC1CCCCC1C (stereo not drawn)	PLK1 PBD block 24µM (no result: G9a inh, BAZ2B block)

Compound activity deposited in PubChem by National Center for Advancing Translational Sciences (NCATS).
